# Measurements from PMC7862700, “An all-to-all approach to the identification of sequence-specific readers for epigenetic DNA modifications on cytosine”.
# Tests used:
# Assay in all cases: DAPPL (digital affinity profiling via proximity ligation, sequencing); 10 mM Tris-HCl pH 7.5, 50 mM NaCl, 1 mM DTT, 4% glycerol, room temperature, 30 min; GST-TFs on glutathione beads, 16-mer random dsDNA library, 0.1% formaldehyde crosslink after washing; high values mean tight binding
# Settings in all cases: protein: recombinant; tags: N-terminal GST; dsDNA, one strand shown
# FLI1 = molecular target: T1, FLI1 (Homo sapiens, UniProt Q01543 1-452)
# T1 sequence: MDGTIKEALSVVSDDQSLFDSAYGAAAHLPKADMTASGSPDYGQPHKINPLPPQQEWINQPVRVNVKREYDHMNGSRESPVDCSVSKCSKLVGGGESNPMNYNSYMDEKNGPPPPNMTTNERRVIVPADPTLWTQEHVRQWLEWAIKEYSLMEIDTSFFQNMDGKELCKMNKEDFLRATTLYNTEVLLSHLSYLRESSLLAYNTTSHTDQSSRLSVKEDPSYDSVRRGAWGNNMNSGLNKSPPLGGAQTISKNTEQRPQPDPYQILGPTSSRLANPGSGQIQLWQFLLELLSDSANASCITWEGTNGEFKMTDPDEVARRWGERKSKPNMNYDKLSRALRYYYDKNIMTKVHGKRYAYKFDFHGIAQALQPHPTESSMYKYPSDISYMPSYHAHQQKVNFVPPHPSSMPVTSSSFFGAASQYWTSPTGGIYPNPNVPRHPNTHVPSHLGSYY
# Summary of the method: (§1)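 Beads coated with glutathione captured GST-fused human transcription factors that had been expressed in yeast, and the factors were then given DNA barcodes and pooled with a tag-only sample. The pools were incubated with 200 nmole of a random double-stranded 16-mer DNA library in Tris/NaCl/DTT/glycerol buffer for 30 min at room temperature, washed, crosslinked with 0.1% formaldehyde and proximity-ligated with BsaI/T4 ligase at 37 °C for 1 h. PCR amplification and Illumina NextSeq500 sequencing came last. Binding signal is each hexamer's read frequency for a factor divided by its frequency for the tag-only sample.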
# ELK1 = molecular target: T2, ELK1 (Homo sapiens, UniProt P19419 1-428)
# T2 sequence: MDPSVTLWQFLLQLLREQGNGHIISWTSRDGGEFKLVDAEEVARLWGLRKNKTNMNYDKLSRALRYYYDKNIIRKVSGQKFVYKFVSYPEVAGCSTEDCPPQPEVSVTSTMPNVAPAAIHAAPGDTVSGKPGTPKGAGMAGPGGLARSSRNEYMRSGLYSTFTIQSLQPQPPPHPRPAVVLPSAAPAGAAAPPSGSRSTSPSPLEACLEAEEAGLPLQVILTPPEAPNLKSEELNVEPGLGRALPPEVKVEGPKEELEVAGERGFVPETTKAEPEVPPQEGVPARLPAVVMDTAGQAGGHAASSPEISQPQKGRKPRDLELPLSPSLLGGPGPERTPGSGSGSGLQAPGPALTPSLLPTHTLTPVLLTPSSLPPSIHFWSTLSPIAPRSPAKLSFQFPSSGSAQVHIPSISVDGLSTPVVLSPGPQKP
# Summary of the method: as §1
# GABPA = molecular target: T3, GABPA (Homo sapiens, UniProt Q06546 1-454)
# T3 sequence: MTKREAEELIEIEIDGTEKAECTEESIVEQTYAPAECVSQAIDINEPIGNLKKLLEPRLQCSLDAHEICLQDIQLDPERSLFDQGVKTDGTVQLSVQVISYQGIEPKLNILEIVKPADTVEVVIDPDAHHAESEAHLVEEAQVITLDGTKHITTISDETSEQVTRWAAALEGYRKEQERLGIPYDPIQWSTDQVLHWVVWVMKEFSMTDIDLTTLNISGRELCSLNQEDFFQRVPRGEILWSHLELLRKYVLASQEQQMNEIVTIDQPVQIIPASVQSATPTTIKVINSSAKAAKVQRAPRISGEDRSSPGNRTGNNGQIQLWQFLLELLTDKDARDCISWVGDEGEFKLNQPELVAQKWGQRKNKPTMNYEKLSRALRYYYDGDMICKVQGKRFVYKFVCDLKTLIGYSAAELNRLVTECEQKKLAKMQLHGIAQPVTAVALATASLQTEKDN
# Summary of the method: as §1
# ERG = molecular target: T4, ERG (Homo sapiens, UniProt P11308 1-479)
# T4 sequence: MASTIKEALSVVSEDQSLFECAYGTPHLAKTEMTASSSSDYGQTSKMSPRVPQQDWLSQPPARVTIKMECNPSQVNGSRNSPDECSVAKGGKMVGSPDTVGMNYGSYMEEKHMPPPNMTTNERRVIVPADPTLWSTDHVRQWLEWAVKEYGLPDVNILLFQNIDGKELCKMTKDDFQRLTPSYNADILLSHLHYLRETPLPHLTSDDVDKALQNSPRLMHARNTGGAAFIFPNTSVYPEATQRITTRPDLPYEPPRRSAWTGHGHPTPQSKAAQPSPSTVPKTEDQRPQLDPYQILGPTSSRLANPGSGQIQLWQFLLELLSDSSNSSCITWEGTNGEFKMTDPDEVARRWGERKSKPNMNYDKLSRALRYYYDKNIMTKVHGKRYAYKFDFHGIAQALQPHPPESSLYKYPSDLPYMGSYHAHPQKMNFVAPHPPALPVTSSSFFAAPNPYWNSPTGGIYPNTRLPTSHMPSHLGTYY
# Summary of the method: as §1
# ELF1 = ELF1 (Homo sapiens, UniProt P32519 1-619)
# Summary of the method: as §1
# EHF = molecular target: T5, EHF (Homo sapiens, UniProt Q9NZC4 1-300)
# T5 sequence: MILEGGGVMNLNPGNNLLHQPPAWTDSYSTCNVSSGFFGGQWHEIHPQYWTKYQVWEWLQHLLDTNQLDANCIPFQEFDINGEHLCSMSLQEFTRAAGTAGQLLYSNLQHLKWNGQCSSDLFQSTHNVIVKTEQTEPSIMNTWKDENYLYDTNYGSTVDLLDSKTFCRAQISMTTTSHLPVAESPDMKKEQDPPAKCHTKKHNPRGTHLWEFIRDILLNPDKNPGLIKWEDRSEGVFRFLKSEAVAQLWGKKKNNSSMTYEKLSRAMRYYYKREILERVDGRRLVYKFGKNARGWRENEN
# Summary of the method: as §1
# SPI1 = SPI1 (Homo sapiens, UniProt P17947 1-270)
# Summary of the method: as §1
# SPIB = SPIB (Homo sapiens, UniProt Q01892 1-262)
# Summary of the method: as §1
# ELK3 = molecular target: T6, ELK3 (Homo sapiens, UniProt P41970 1-407)
# T6 sequence: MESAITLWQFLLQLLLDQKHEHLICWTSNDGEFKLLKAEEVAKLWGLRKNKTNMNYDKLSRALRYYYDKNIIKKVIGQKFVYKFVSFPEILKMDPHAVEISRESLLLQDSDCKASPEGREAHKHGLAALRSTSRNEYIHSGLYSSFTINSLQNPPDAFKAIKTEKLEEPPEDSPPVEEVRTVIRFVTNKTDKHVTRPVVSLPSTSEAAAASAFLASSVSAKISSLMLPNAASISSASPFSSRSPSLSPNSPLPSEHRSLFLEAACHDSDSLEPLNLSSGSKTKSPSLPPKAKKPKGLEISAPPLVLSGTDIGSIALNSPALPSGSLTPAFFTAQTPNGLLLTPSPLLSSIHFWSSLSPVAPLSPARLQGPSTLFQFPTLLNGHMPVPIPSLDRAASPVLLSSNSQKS
# Summary of the method: as §1
# FEV = molecular target: T7, FEV (Homo sapiens, UniProt Q99581 1-238)
# T7 sequence: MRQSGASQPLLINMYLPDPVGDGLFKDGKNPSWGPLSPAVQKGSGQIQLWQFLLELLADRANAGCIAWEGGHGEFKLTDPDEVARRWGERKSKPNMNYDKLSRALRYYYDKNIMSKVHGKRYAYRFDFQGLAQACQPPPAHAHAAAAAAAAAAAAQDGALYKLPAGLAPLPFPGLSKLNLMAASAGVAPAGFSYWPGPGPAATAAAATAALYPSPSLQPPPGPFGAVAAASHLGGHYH
# Summary of the method: as §1
# ETV5 = ETV5 (Homo sapiens, UniProt P41161 1-510)
# Summary of the method: as §1
# SPIC = molecular target: T8, SPIC (Homo sapiens, UniProt Q8N5J4 1-248)
# T8 sequence: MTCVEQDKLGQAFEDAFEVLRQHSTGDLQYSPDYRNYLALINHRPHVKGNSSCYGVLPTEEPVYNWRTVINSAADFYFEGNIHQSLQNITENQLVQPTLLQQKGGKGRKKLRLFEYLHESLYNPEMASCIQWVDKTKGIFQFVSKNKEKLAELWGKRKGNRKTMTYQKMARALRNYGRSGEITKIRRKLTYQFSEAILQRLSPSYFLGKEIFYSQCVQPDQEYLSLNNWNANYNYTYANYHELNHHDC
# Summary of the method: as §1
# ELF4 = ELF4 (Homo sapiens, UniProt Q99607 1-663)
# Summary of the method: as §1
# ELK4 = molecular target: T9, ELK4 (Homo sapiens, UniProt P28324-2 1-405)
# T9 sequence: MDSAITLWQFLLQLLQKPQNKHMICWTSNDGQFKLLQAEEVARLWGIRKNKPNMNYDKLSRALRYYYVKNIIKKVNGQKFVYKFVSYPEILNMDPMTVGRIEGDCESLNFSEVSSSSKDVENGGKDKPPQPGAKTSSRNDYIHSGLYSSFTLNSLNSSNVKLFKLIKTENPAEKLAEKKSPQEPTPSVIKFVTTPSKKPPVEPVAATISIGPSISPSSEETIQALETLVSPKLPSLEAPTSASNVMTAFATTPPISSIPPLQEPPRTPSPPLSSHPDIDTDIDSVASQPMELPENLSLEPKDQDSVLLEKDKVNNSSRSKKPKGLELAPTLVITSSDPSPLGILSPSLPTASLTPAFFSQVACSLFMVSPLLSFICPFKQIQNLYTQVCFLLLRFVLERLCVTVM
# Summary of the method: as §1
# ETV2 = molecular target: T10, ETV2 (Homo sapiens, UniProt O00321 1-342)
# T10 sequence: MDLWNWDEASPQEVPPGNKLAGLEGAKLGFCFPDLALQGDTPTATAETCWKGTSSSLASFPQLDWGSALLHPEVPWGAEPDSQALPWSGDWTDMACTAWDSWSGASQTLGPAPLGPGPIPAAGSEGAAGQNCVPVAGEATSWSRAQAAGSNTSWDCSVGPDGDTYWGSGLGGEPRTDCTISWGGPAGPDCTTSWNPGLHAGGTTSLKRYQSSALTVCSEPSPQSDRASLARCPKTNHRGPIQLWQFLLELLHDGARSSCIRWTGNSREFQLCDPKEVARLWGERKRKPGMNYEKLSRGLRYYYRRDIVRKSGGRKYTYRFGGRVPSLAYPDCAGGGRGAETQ
# Summary of the method: as §1
# ELF3 = molecular target: T11, ELF3 (Homo sapiens, UniProt P78545 1-371)
# T11 sequence: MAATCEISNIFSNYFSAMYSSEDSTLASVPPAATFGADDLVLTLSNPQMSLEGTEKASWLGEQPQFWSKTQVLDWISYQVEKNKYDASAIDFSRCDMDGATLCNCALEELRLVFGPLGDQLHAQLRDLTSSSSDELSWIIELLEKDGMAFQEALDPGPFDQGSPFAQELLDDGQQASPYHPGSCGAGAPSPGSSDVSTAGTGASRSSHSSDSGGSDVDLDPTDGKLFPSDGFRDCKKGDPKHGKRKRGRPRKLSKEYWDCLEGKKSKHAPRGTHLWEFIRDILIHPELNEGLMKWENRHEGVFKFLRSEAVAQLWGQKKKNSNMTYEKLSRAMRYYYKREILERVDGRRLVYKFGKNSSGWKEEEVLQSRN
# Summary of the method: as §1
# ETV1 = ETV1 (Homo sapiens, UniProt P50549 1-477)
# Summary of the method: as §1
# ETV5, sequence (P41161 whole entry): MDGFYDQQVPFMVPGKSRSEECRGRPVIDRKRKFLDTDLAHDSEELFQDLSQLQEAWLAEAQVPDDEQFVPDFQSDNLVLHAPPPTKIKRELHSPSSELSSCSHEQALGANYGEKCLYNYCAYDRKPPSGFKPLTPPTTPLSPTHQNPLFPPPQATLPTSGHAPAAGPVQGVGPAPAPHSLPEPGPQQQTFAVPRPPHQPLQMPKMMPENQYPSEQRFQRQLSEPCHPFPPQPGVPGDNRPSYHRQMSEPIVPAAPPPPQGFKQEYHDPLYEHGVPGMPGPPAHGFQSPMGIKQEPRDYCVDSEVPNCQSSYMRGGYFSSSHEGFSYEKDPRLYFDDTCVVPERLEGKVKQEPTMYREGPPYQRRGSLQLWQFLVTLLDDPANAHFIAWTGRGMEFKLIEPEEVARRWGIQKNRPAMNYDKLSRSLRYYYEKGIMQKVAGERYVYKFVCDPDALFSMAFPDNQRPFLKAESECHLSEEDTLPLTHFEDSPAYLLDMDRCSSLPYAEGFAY
# SPIB, sequence (Q01892 whole entry): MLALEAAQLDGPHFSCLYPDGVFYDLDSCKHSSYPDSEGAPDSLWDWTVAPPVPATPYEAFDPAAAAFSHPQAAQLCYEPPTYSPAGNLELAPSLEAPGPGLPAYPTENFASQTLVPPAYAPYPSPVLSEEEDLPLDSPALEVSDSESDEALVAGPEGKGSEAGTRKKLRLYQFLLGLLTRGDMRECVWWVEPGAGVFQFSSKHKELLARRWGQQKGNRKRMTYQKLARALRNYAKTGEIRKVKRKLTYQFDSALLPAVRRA
# ELF1, sequence (P32519 whole entry): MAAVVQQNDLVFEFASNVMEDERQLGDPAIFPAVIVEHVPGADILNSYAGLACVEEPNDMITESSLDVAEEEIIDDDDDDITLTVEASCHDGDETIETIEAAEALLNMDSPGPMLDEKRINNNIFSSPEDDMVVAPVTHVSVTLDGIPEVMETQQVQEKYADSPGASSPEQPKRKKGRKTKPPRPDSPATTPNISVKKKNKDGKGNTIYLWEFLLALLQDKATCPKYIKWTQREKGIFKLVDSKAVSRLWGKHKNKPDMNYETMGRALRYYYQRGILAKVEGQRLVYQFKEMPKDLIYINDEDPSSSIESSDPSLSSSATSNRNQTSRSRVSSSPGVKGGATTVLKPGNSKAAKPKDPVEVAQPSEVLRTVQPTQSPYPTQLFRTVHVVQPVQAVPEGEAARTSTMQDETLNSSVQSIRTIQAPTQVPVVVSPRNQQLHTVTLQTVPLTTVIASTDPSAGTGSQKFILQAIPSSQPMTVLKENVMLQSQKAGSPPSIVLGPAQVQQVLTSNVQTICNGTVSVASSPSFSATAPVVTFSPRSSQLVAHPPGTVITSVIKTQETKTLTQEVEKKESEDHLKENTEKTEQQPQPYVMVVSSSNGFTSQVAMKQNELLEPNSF
# ELF4, sequence (Q99607 whole entry): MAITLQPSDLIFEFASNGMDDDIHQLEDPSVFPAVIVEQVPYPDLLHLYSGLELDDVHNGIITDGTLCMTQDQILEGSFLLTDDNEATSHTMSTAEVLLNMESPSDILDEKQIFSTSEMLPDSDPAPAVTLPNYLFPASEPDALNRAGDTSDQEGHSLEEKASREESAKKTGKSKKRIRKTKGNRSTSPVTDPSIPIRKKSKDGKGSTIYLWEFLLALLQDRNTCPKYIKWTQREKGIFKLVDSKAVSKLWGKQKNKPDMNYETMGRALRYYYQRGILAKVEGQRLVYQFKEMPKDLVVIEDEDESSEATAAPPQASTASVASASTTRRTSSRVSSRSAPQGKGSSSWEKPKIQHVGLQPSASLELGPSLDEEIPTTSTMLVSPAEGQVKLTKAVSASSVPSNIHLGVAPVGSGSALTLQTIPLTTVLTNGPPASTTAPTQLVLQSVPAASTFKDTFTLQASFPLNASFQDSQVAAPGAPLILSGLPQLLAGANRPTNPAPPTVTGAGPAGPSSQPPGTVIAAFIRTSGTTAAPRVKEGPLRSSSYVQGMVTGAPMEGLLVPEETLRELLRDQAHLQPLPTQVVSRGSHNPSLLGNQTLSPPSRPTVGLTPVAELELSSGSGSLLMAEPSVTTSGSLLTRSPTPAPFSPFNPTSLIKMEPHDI
# ETV1, sequence (P50549 whole entry): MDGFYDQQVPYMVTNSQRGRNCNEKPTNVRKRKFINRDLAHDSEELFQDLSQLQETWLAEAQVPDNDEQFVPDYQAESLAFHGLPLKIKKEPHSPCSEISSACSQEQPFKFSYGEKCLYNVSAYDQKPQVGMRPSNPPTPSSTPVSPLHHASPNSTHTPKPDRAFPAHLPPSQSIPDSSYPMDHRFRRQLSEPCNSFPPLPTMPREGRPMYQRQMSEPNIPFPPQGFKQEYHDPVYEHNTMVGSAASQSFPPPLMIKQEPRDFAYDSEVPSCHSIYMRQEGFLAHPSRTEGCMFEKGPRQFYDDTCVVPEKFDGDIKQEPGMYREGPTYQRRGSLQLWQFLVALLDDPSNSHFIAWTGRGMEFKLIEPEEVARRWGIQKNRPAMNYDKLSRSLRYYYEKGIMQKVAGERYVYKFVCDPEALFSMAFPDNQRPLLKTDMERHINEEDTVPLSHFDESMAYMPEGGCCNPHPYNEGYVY
Sequence,binding signal (FLI1),binding signal (ELK1),binding signal (GABPA),binding signal (ERG),binding signal (ELF1),binding signal (EHF),binding signal (SPI1),binding signal (SPIB),binding signal (ELK3),binding signal (FEV),binding signal (ETV5),binding signal (SPIC),binding signal (ELF4),binding signal (ELK4),binding signal (ETV2),binding signal (ELF3),binding signal (ETV1)
CGGTTC,"1.3 fold enrichment (6-mer frequency, TF over GST control)","1.43 fold enrichment (6-mer frequency, TF over GST control)","1.19 fold enrichment (6-mer frequency, TF over GST control)","1.28 fold enrichment (6-mer frequency, TF over GST control)","1.27 fold enrichment (6-mer frequency, TF over GST control)","1.27 fold enrichment (6-mer frequency, TF over GST control)","1.3 fold enrichment (6-mer frequency, TF over GST control)","1.33 fold enrichment (6-mer frequency, TF over GST control)","1.35 fold enrichment (6-mer frequency, TF over GST control)","1.42 fold enrichment (6-mer frequency, TF over GST control)","1.31 fold enrichment (6-mer frequency, TF over GST control)","1.2 fold enrichment (6-mer frequency, TF over GST control)","1.19 fold enrichment (6-mer frequency, TF over GST control)","1.29 fold enrichment (6-mer frequency, TF over GST control)","1.39 fold enrichment (6-mer frequency, TF over GST control)","1.33 fold enrichment (6-mer frequency, TF over GST control)","1.39 fold enrichment (6-mer frequency, TF over GST control)"
CCAACA,"1.06 fold enrichment (6-mer frequency, TF over GST control)","1.11 fold enrichment (6-mer frequency, TF over GST control)","1.09 fold enrichment (6-mer frequency, TF over GST control)","1 fold enrichment (6-mer frequency, TF over GST control)","1.04 fold enrichment (6-mer frequency, TF over GST control)","1.12 fold enrichment (6-mer frequency, TF over GST control)","1.01 fold enrichment (6-mer frequency, TF over GST control)","1.01 fold enrichment (6-mer frequency, TF over GST control)","1.03 fold enrichment (6-mer frequency, TF over GST control)","1.05 fold enrichment (6-mer frequency, TF over GST control)","1.05 fold enrichment (6-mer frequency, TF over GST control)","1.01 fold enrichment (6-mer frequency, TF over GST control)","1.13 fold enrichment (6-mer frequency, TF over GST control)","1.08 fold enrichment (6-mer frequency, TF over GST control)","1.02 fold enrichment (6-mer frequency, TF over GST control)","1.06 fold enrichment (6-mer frequency, TF over GST control)","1.04 fold enrichment (6-mer frequency, TF over GST control)"
